Measurements from paper PMC7862700, “An all-to-all approach to the identification of sequence-specific readers for epigenetic DNA modifications on cytosine”.

Experiments:
Assay in all cases: DAPPL (digital affinity profiling via proximity ligation, sequencing); 10 mM Tris-HCl pH 7.5, 50 mM NaCl, 1 mM DTT, 4% glycerol, room temperature, 30 min; GST-TFs on glutathione beads, 16-mer random dsDNA library, 0.1% formaldehyde crosslink after washing; high values mean tight binding
FLI1 = biological target: T1, FLI1 (Homo sapiens, UniProt Q01543 1-452); conditions: protein: recombinant; tags: N-terminal GST; dsDNA, one strand shown
T1 sequence: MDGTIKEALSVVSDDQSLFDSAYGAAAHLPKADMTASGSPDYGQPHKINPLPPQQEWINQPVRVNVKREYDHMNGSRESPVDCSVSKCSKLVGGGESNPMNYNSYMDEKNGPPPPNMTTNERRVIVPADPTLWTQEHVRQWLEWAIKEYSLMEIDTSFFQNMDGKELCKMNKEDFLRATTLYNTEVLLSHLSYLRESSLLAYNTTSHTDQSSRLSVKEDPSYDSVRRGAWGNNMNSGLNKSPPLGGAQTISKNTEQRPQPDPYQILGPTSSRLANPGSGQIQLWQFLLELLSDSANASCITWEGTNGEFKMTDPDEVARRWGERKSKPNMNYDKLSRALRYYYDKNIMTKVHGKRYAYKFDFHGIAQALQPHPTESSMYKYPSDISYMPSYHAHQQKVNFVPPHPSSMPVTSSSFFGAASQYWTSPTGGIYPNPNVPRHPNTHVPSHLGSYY
Summary of the method: (§1)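 Human transcription factors fused to GST were expressed in yeast, captured on glutathione beads, given DNA barcodes and pooled with a GST-only negative control. Pools were incubated with 200 nmole of a 16-mer random double-stranded DNA library in Tris/NaCl/DTT/glycerol buffer at room temperature for 30 min. They were then washed, crosslinked with 0.1% formaldehyde, proximity-ligated (BsaI/T4 ligase, 1 h, 37 °C), PCR-amplified and sequenced on an Illumina NextSeq500. Binding signal is each 6-mer's read frequency for a factor divided by its frequency for the GST control.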

ELK1 = biological target: T2, ELK1 (Homo sapiens, UniProt P19419 1-428); conditions: protein: recombinant; tags: N-terminal GST; dsDNA, one strand shown
T2 sequence: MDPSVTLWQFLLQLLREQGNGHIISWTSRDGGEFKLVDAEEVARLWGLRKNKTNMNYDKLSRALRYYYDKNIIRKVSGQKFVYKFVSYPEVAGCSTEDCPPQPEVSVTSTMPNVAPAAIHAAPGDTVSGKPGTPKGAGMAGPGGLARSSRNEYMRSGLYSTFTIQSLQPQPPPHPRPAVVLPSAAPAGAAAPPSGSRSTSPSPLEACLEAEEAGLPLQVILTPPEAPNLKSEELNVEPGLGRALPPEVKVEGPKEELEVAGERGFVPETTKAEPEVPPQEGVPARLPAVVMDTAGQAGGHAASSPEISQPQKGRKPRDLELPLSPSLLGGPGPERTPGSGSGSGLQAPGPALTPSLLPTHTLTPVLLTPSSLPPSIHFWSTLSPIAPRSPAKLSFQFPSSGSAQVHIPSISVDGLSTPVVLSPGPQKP
Summary of the method: as §1

GABPA = biological target: T3, GABPA (Homo sapiens, UniProt Q06546 1-454); conditions: protein: recombinant; tags: N-terminal GST; dsDNA, one strand shown
T3 sequence: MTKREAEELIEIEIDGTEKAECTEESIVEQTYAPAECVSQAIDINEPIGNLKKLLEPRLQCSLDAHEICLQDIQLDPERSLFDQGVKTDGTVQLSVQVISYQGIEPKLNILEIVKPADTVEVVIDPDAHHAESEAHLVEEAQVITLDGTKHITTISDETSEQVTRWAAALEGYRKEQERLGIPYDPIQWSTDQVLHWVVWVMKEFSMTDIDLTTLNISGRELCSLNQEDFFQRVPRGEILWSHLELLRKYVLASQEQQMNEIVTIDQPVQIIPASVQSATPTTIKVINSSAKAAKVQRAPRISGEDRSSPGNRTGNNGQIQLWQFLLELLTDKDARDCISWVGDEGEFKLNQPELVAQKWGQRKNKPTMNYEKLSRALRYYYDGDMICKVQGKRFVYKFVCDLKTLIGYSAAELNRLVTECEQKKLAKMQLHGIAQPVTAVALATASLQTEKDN
Summary of the method: as §1

ERG = biological target: T4, ERG (Homo sapiens, UniProt P11308 1-479); conditions: protein: recombinant; tags: N-terminal GST; dsDNA, one strand shown
T4 sequence: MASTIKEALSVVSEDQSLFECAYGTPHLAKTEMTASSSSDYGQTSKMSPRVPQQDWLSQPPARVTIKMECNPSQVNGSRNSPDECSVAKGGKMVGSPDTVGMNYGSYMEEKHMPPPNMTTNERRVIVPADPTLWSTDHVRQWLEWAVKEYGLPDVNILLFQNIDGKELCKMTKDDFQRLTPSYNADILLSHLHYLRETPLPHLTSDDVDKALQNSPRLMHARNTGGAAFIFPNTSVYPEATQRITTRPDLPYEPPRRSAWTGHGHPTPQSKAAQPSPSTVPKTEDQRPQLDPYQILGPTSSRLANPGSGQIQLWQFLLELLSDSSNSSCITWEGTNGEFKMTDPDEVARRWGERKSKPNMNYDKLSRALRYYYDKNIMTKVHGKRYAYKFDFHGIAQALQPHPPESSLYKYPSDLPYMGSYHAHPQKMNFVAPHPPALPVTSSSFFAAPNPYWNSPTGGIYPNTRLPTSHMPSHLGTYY
Summary of the method: as §1

ELF1 = ELF1 (Homo sapiens, UniProt P32519 1-619); conditions: protein: recombinant; tags: N-terminal GST; dsDNA, one strand shown
Chain of ELF1 (P32519 whole entry): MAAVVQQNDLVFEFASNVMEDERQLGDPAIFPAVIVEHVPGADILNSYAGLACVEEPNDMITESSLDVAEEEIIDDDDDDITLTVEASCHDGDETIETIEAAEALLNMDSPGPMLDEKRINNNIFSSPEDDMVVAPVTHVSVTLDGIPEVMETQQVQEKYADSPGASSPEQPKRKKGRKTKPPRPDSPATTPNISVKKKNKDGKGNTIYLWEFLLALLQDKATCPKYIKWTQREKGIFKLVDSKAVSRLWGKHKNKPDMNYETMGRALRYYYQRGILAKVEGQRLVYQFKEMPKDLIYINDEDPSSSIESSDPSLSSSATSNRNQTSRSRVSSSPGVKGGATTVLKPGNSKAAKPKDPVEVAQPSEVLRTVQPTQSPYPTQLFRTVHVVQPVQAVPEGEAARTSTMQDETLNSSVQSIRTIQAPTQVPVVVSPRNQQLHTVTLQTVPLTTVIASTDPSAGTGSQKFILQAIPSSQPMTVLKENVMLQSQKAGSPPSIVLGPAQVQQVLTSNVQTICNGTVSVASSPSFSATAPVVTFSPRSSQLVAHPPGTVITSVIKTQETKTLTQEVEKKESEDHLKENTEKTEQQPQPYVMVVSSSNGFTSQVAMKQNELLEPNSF
Summary of the method: as §1

EHF = biological target: T5, EHF (Homo sapiens, UniProt Q9NZC4 1-300); conditions: protein: recombinant; tags: N-terminal GST; dsDNA, one strand shown
T5 sequence: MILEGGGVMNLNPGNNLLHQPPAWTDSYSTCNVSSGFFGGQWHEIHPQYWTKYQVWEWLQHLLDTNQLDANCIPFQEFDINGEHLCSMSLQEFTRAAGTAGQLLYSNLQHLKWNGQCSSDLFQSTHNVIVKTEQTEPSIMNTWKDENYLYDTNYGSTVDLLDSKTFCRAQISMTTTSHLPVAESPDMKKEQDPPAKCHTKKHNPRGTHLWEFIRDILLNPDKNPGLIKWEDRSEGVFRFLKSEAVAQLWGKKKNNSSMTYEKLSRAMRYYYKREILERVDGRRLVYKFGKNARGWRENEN
Summary of the method: as §1

SPI1 = SPI1 (Homo sapiens, UniProt P17947 1-270); conditions: protein: recombinant; tags: N-terminal GST; dsDNA, one strand shown
Summary of the method: as §1

SPIB = SPIB (Homo sapiens, UniProt Q01892 1-262); conditions: protein: recombinant; tags: N-terminal GST; dsDNA, one strand shown
Chain of SPIB (Q01892 whole entry): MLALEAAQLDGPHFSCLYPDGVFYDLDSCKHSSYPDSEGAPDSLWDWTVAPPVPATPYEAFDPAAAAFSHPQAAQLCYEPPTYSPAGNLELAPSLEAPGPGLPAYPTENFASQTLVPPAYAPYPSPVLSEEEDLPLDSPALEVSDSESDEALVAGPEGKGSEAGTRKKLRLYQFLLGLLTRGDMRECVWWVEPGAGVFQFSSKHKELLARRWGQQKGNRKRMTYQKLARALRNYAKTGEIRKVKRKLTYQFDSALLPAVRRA
Summary of the method: as §1

ELK3 = biological target: T6, ELK3 (Homo sapiens, UniProt P41970 1-407); conditions: protein: recombinant; tags: N-terminal GST; dsDNA, one strand shown
T6 sequence: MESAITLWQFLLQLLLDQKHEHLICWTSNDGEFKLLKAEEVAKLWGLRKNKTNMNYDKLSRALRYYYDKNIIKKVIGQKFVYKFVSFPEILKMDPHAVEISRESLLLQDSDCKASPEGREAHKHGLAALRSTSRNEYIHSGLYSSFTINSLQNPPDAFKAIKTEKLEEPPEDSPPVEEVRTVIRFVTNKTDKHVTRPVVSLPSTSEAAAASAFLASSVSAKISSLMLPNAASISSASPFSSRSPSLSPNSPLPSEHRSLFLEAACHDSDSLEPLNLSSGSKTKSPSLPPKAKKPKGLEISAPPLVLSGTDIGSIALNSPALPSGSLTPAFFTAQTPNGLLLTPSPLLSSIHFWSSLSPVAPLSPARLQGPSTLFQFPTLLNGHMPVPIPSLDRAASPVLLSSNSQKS
Summary of the method: as §1

FEV = biological target: T7, FEV (Homo sapiens, UniProt Q99581 1-238); conditions: protein: recombinant; tags: N-terminal GST; dsDNA, one strand shown
T7 sequence: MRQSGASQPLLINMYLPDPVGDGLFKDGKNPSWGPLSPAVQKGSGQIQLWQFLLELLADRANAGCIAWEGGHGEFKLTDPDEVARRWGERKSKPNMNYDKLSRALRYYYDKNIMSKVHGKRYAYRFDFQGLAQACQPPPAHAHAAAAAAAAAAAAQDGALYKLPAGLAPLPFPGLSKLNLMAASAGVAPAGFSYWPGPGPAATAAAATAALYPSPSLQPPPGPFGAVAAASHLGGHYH
Summary of the method: as §1

ETV5 = ETV5 (Homo sapiens, UniProt P41161 1-510); conditions: protein: recombinant; tags: N-terminal GST; dsDNA, one strand shown
Chain of ETV5 (P41161 whole entry): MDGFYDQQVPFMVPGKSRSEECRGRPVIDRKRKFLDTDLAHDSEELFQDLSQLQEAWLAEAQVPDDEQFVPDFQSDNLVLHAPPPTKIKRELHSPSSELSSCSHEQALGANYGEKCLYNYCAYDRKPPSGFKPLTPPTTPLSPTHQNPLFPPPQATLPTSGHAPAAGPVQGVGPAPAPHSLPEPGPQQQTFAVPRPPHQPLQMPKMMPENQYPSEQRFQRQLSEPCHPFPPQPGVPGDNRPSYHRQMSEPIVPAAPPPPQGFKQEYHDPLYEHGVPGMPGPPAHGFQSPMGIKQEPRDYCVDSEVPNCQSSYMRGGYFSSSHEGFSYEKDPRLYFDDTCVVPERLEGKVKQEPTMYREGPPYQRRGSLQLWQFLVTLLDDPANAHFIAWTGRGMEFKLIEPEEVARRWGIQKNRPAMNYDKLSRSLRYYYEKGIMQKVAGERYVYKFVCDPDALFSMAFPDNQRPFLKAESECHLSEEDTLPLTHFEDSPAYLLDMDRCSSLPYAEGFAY
Summary of the method: as §1

HSF1 = HSF1 (Homo sapiens, UniProt Q00613 1-529); conditions: protein: recombinant; tags: N-terminal GST; chain copies: 3; dsDNA, one strand shown
Chain of HSF1 (Q00613 whole entry): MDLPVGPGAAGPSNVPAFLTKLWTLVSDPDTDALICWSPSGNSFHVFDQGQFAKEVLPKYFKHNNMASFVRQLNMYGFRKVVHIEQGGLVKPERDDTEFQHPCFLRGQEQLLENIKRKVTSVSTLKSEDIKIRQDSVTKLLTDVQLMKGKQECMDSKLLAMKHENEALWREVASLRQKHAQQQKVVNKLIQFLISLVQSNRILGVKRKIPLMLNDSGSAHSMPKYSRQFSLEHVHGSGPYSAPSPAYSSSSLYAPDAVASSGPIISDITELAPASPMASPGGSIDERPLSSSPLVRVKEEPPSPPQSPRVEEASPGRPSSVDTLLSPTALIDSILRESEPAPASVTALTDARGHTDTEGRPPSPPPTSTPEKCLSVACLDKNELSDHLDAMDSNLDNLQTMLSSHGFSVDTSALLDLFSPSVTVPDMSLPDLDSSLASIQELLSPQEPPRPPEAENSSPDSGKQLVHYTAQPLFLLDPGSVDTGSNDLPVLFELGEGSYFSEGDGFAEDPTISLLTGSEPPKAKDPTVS
Summary of the method: as §1

SPIC = biological target: T8, SPIC (Homo sapiens, UniProt Q8N5J4 1-248); conditions: protein: recombinant; tags: N-terminal GST; dsDNA, one strand shown
T8 sequence: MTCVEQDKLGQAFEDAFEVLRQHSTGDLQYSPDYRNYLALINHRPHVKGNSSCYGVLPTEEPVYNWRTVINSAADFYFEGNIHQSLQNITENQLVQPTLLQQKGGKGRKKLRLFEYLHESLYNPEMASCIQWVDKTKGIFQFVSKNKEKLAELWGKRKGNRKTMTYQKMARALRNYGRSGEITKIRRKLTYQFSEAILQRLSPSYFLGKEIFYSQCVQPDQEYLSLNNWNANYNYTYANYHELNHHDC
Summary of the method: as §1

ELF4 = ELF4 (Homo sapiens, UniProt Q99607 1-663); conditions: protein: recombinant; tags: N-terminal GST; dsDNA, one strand shown
Chain of ELF4 (Q99607 whole entry): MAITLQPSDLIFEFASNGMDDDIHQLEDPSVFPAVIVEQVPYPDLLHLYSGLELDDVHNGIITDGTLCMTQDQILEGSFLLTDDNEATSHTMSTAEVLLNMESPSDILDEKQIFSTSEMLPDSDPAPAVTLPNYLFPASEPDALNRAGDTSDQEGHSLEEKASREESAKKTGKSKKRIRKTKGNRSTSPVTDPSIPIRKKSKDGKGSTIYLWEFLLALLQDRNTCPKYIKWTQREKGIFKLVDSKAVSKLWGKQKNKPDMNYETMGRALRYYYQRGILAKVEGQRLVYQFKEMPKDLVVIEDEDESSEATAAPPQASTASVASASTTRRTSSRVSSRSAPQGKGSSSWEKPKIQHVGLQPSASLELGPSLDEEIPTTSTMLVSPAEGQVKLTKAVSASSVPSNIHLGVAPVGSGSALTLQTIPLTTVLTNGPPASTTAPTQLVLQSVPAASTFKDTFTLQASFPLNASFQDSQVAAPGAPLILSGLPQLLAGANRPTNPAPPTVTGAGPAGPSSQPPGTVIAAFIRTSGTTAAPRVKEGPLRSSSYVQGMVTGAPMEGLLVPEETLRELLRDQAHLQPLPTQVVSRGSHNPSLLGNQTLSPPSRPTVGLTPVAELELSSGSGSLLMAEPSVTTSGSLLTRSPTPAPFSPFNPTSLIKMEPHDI
Summary of the method: as §1

ELK4 = biological target: T9, ELK4 (Homo sapiens, UniProt P28324-2 1-405); conditions: protein: recombinant; tags: N-terminal GST; dsDNA, one strand shown
T9 sequence: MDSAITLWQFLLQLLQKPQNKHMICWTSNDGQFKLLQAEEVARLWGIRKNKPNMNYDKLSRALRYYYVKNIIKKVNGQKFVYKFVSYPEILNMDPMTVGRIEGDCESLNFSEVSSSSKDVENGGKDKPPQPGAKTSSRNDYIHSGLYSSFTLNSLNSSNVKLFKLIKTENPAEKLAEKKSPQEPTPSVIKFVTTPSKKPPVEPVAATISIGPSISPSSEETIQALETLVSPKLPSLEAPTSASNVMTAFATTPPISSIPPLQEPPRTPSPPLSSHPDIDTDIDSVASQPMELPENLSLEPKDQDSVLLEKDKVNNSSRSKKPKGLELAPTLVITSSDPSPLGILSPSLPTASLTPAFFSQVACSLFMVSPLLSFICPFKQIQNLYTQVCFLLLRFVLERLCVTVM
Summary of the method: as §1

ETV2 = biological target: T10, ETV2 (Homo sapiens, UniProt O00321 1-342); conditions: protein: recombinant; tags: N-terminal GST; dsDNA, one strand shown
T10 sequence: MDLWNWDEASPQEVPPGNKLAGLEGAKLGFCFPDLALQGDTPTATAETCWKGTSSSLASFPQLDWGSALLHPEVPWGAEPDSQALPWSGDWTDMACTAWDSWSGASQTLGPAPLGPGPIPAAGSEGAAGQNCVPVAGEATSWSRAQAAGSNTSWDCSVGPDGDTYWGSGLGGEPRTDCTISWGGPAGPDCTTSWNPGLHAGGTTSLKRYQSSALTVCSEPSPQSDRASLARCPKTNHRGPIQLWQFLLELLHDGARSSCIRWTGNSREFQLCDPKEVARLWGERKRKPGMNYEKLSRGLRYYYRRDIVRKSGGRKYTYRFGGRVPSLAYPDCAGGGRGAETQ
Summary of the method: as §1

ELF3 = biological target: T11, ELF3 (Homo sapiens, UniProt P78545 1-371); conditions: protein: recombinant; tags: N-terminal GST; dsDNA, one strand shown
T11 sequence: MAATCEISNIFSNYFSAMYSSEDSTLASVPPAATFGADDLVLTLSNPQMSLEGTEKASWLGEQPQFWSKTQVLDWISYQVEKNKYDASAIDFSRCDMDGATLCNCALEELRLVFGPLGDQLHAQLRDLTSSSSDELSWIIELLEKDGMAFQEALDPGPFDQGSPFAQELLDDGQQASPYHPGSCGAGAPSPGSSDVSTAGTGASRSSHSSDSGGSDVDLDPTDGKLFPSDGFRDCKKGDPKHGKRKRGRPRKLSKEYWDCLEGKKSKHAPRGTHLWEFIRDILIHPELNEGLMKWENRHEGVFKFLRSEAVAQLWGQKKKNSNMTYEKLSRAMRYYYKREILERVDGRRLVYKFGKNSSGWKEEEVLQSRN
Summary of the method: as §1

CRX = CRX (Homo sapiens, UniProt O43186 1-299); conditions: protein: recombinant; tags: N-terminal GST; dsDNA, one strand shown
Chain of CRX (O43186 whole entry): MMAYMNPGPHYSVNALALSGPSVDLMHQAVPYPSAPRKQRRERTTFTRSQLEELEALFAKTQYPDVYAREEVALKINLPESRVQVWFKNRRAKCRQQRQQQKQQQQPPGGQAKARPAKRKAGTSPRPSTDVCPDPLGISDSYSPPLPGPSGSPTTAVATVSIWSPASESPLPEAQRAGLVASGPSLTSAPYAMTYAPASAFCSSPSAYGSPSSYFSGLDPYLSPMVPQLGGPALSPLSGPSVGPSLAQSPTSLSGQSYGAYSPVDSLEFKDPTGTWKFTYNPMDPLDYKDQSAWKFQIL
Summary of the method: as §1

ETV1 = ETV1 (Homo sapiens, UniProt P50549 1-477); conditions: protein: recombinant; tags: N-terminal GST; dsDNA, one strand shown
Chain of ETV1 (P50549 whole entry): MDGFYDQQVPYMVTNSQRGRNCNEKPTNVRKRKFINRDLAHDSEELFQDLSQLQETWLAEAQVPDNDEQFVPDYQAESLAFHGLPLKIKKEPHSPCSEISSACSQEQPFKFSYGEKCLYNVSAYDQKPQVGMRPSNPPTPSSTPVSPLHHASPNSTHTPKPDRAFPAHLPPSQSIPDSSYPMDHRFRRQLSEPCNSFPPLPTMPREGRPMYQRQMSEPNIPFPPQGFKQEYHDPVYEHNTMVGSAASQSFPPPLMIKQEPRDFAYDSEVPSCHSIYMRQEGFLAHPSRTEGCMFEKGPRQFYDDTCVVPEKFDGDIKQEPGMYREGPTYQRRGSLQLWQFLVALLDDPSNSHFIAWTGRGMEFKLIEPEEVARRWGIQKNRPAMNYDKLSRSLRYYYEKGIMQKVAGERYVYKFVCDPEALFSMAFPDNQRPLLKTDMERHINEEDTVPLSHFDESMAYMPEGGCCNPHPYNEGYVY
Summary of the method: as §1

With GATTAC the binding signal (FLI1) was 1.16 fold enrichment (6-mer frequency, TF over GST control), the binding signal (ELK1) was 1.1 fold enrichment (6-mer frequency, TF over GST control) and the binding signal (GABPA) was 1.13 fold enrichment (6-mer frequency, TF over GST control). For the same sequence, the binding signal (ERG) was 1.12 fold enrichment (6-mer frequency, TF over GST control), the binding signal (ELF1) was 1.07 fold enrichment (6-mer frequency, TF over GST control) and the binding signal (EHF) was 1.12 fold enrichment (6-mer frequency, TF over GST control). For the same sequence, the binding signal (SPI1) was 1.09 fold enrichment (6-mer frequency, TF over GST control), the binding signal (SPIB) was 1.15 fold enrichment (6-mer frequency, TF over GST control) and the binding signal (ELK3) was 1.18 fold enrichment (6-mer frequency, TF over GST control). For the same sequence, the binding signal (FEV) was 1.05 fold enrichment (6-mer frequency, TF over GST control), the binding signal (ETV5) was 1.06 fold enrichment (6-mer frequency, TF over GST control) and the binding signal (HSF1) was 2.08 fold enrichment (6-mer frequency, TF over GST control). For the same sequence, the binding signal (SPIC) was 1.13 fold enrichment (6-mer frequency, TF over GST control), the binding signal (ELF4) was 1.08 fold enrichment (6-mer frequency, TF over GST control) and the binding signal (ELK4) was 1.23 fold enrichment (6-mer frequency, TF over GST control). For the same sequence, the binding signal (ETV2) was 1.1 fold enrichment (6-mer frequency, TF over GST control), the binding signal (ELF3) was 1.04 fold enrichment (6-mer frequency, TF over GST control) and the binding signal (CRX) was 3.27 fold enrichment (6-mer frequency, TF over GST control). For the same sequence, the binding signal (ETV1) was 1.1 fold enrichment (6-mer frequency, TF over GST control).
